In all, about 52,000 compounds went through this assay and about 1,700 (3.3%) were called active. This is one part of a sample in which actives are shown more often than they occur. Values without a mark were called inactive. Cut-off read from the data, not from the text of the source: active = survival mostly below about 52% (no sharp cut-off); inactive = mostly above about 56%.
Test system: Wild type
Test: growth inhibition of S. aureus wild type versus tarO mutant, primary screen, teichoic acid synthesis inhibitors, RN4220, OD600 (AID 463173)
Settings: S. aureus RN4220 wild type/DeltatarO growth, OD600, 18 h, active compounds read low, screened at 18.75 µg/mL (by protocol)

Structure (SMILES) | survival
COc1cccc(N2CCN(Cc3nnc(-c4ccc5c(c4)OCO5)o3)CC2)c1 | 102%
Cc1cccc(Cn2cccc2CNS(=O)(=O)c2ccccc2F)c1 | -4% (active)
COc1ccc(-c2cc(C(=O)Oc3ccc(Cl)cc3)c3ccccc3n2)cc1 | 60%
Cc1cc(=O)c2c(o1)CC(C)(C)CC2=O | 110%
COc1nnc(-c2ccc(N3CCCCC3)c(NC(=O)c3ccc(Cl)cc3)c2)c2ccccc12 | 96%
Cc1cc(Nc2ccccc2F)n2nc(-c3ccccc3)nc2n1 | 84%
CCCCNc1nc(Oc2ccc(=O)n(C)n2)nc(N(C)C)n1 | 83%
CCOc1ccc(-c2ncccc2O)cc1 | 106%
CCOC(=O)c1cccc(NC(=O)CCSCCc2ccccn2)c1 | 68%
CCOc1ccc(C(=O)Nc2cccc(C(=O)OCc3cc(=O)n4nc(C5CC5)sc4n3)c2)cc1 | 51%
CC(C)COc1ccc(C(=O)N2CCC(c3nc4ccccc4s3)CC2)cc1 | 42%
COc1cccc(CNC(=O)CCCN2C(=O)CSc3c2c(C)nn3-c2ccccc2)c1 | 89%
CCN(CC)c1ccc(NC(=O)c2cnc3c(-c4ccccc4)c(C)nn3c2C)c(C)c1 | 85%
CN(C)CCNC(=O)C(=O)NCC(c1ccc2c(c1)OCO2)N1CCOCC1 (configuration not stated) | 73%
COc1cc(OC)c(NC(=O)CCCn2nc(C)c3c(C)n(-c4ccccc4)nc3c2=O)cc1Cl | 0% (active)
CCCNC(=O)c1ccc2c(c1)ncn2-c1ccc(C)cc1C | 59%
CCOC(=O)c1cc(-c2ccc(OC)c(S(=O)(=O)NCc3ccccc3Cl)c2)on1 | 79%
CCOC(=O)Cn1c(=O)n(CC2CCCO2)c2nc(-c3ccc(C(C)C)cc3)nc(C(N)=O)c21 (configuration not stated) | 1% (active)
FC(F)(F)c1cccc(N2CCN(c3nc4ccccc4n4cnnc34)CC2)c1 | 2% (active)
O=C(Nc1cccs1)Nc1cc(C(F)(F)F)ccc1Cl | 26%
Fc1ccc(C(NCCc2ccc(Cl)cc2)c2nnc(-c3ccccc3)o2)c(Cl)c1 (configuration not stated) | 3% (active)
COc1nc(-c2ccc(C)cc2)ccc1-c1noc(-c2ccccc2Br)n1 | 2% (active)
COc1ccc(NC(=O)CCNS(=O)(=O)c2cccc3nonc23)c(OC)c1 | 67%

Structure (SMILES) | survival
CCc1ccc(NC(=O)CSc2nc3c(sc4ccccc43)c(=O)n2CCCOC(C)C)cc1 | 80%
O=C(NC1CC(=O)N(c2ccccc2)C1)c1ccc(S(=O)(=O)N2CCCCC2)cc1 (configuration not stated) | -1% (active)
CCc1cccc(NS(=O)(=O)c2ccc3c(c2)CC(C)N3C(=O)C2CC2)c1 (configuration not stated) | 80%
COc1cccc(N2CC(NC(=O)CCCc3ccccc3)CC2=O)c1 (configuration not stated) | 88%
Cc1ccccc1CNC(=O)C(=O)NCC(c1cccs1)S(=O)(=O)c1ccc(Cl)cc1 (configuration not stated) | 74%
Cc1cccc(CC(=O)NC2CC(=O)N(c3cccc(F)c3)C2)c1 (configuration not stated) | 60%
COc1ccc(-n2c(=O)c3c(c4cc(OC)ccc4n3C)n(CC(=O)NCC3CCCO3)c2=O)cc1 (configuration not stated) | 83%
Cc1ccc(CNC(=O)CSCc2nc(-c3cccc(C)c3)oc2C)cc1 | -1% (active)
O=C(Nc1cc(-c2ccc(F)c(F)c2)no1)c1ccccc1F | 92%
N=C1SCC(=O)N1c1ccc(Cl)cc1 | 124%
CCN(C(=O)CSc1nc2ccccc2n1Cc1cc(C)ccc1C)c1ccccc1 | 72%
CCN(CC)C(=O)N1c2ccccc2Sc2ccccc21 | 108%
Cc1ccc2c(c1)c(=O)c(C(=O)c1ccncc1)cn2CC(=O)Nc1c(C)cccc1C | 72%
Cc1oc2c(c(C)cc3oc(=O)c(CC(=O)NCCc4ccccc4)c(C)c32)c1C | 112%
O=C(COC(=O)c1cccc(NC(=O)c2ccc(Br)cc2)c1)c1ccc(Cl)cc1 | 93%
Cc1cc2nc3c(=O)n(C)c(=O)n(C)c3nc2cc1N=CN(C)C | 77%
O=C1N(Cc2ccccc2)c2ccc(Cl)cc2C1(O)c1c[nH]c2ccccc12 (configuration not stated) | 53%
O=C(Cn1ncc2c([nH]c3ccccc32)c1=O)NCc1cccc(Cl)c1 | -3% (active)
COc1ccc(C(=O)Oc2ccc3oc(=O)sc3c2)cc1 | 95%
COC(=O)c1c(NC(=O)CCCOc2ccccc2C)sc2c1CCC2 | 4% (active)
CCCCSc1ncnc2c1c(-c1ccccc1)cn2-c1cccc(F)c1 | 84%
CCCCOc1ccc(CNC(=O)c2cnc3sc(N4CCCCCC4)nn3c2=O)cc1 | 91%
CSc1ccc(CNC(=O)c2ccccc2NC(=O)c2nsc3ccccc23)cc1 | 90%

Structure (SMILES) | survival
COc1ccc(C(=O)c2c(N)c(C(=O)Nc3cccc(OC)c3)c3ccccn23)cc1 | 95%
Cc1ccc(Cl)cc1N1CCN(C(=O)CCCn2c(=O)[nH]c3ccc(Br)cc3c2=O)CC1 | 21%
COc1ccc(Cl)cc1NC(=O)CSc1nc2ccccc2nc1N1CCCCC1 | -9% (active)
COc1ccc(C2C(C(N)=O)=C(C)Nc3nc(CCCO)nn32)c(OC)c1 (configuration not stated) | 62%
COc1cccc(-n2c(SCC(=O)N3CCCCC3)nc3c([nH]c4ccccc43)c2=O)c1 | -3% (active)
CCN(C(=O)CSc1nc(-c2ccc(C(C)C)cc2)no1)c1cccc(C)c1 | 72%
CCC(Sc1nnc(C)n2c1cc1sccc12)C(=O)Nc1ccccc1F (configuration not stated) | 79%
CC1=C(c2ccc(C)c(C)c2)S(=O)(=O)N=C1N1CCC(C(=O)N2CCC(C(N)=O)CC2)CC1 | -4% (active)
COc1ccc(C)cc1NC(=O)CSc1nc2ccccc2nc1N1CCOCC1 | 72%
Cc1ccc(-c2[nH]c3ccccc3c2SCCNC(=O)c2ccc(S(=O)(=O)N3CCOCC3)cc2)cc1 | 81%
CCOc1ccc(NC(=O)NCc2cccn2Cc2ccccc2)cc1 | 64%
Cc1nc2ccccc2c(=O)n1-c1ccc(NC(=O)c2cccc([N+](=O)[O-])c2)cc1 | 59%
O=C(CSc1nc2c([nH]c3ccccc32)c(=O)n1-c1ccccc1)Nc1ccc2c(c1)OCCO2 | 87%
O=C1CC(c2nnc(Cc3cccc(Cl)c3)o2)CN1c1ccccc1 (configuration not stated) | 113%
CCCC12CN3CC(CCC)(CN(C1)C3c1ccc(OC(C)C)cc1)C2=O (configuration not stated) | 39%
COc1cccc(NS(=O)(=O)c2ccc3c(c2)[C@H]2C=CC[C@H]2[C@@H](c2ccccc2Cl)N3)c1 | 131%
Cc1ccc2c(c1)c1c3n2CCN(C(=O)CN2CCN(C(=O)c4ccco4)CC2)C3CCC1 (configuration not stated) | 126%
Cc1ccc(C)n1-c1c(C(=O)NCCC(C)C)sc2ncccc12 | 79%
Cc1ccc(NS(=O)(=O)c2ccc3nc(-c4ccccc4)[nH]c3c2)c(Cl)c1 | 60%
O=C(O)c1cccc(NC(=O)c2cccc(S(=O)(=O)Nc3cccc(F)c3)c2)c1 | 169%
CCc1ccccc1NC(=O)Cn1nnc(C(=O)NCc2ccccc2Cl)c1N | -3% (active)
Clc1ccccc1CSc1nnc(C2CCNCC2)o1 | 95%
Cc1ccc(CNC(=O)c2ccc3c(c2)N(Cc2cccc(Cl)c2)C(=O)CS3)cc1 | 70%

Structure (SMILES) | survival
Cc1ccc(OCCCCn2cnc3ccccc32)cc1 | 29% (active)
N#Cc1c(-n2ncnc2-c2ccc(F)cc2)sc2c1CCCCC2 | -2% (active)
O=C(/C=C/c1ccco1)ON1C(=O)c2ccccc2C1=O | 117%
COc1ccccc1NC(=O)c1cnn(-c2ccccc2)c1-n1cccc1 | 99%
CCC(=O)C1=C(c2cccc([N+](=O)[O-])c2)N(C(=O)CC)n2c(nnc2-c2ccccc2)S1 | 0% (active)
Cc1csc2nc(COC(=O)c3cccc(NC(=O)c4cccc(Cl)c4)c3)cc(=O)n12 | -1% (active)
O=C(Nc1ccc(N2CCC(N3CCCCC3)CC2)c(C(=O)O)c1)c1ccccc1 | 70%
Cc1ccccc1SCC(=O)O | 106%
COc1ccc(CNC(=O)c2ccc(-c3nc(CSc4ccccc4)c(C)o3)cc2)c(OC)c1 | 100%
CCOCN(C(=O)Cn1c(COC)nc2ccccc21)c1c(C)cccc1CC | 111%
Cc1noc(C)c1S(=O)(=O)N1CCC(C(=O)N2CCN(c3ccccc3)CC2)CC1 | 128%
Cc1cccc(N2CCN(c3ccc4cc(S(=O)(=O)N5CCC(C)CC5)ccc4n3)CC2C)c1 (configuration not stated) | 129%
O=C(NCCc1ccc(Cl)cc1)c1ccc(CS(=O)(=O)Cc2ccccc2F)o1 | -3% (active)
COc1ccc(-c2nc(CS(=O)CC(=O)NCc3ccccc3OC)c(C)o2)cc1 (configuration not stated) | 123%
COc1ccc(N2CC3=C(C2=O)C(c2ccc(O)c(OC)c2)NC(=O)N3C)cc1 (configuration not stated) | 71%
CCOC(=O)Cc1ccc(NC(=O)N(C(C)C)C2CCN(C(C)=O)CC2)cc1 | 85%
Cc1ccc(C(=O)c2cn(Cc3ccc(F)cc3)c3nc(C)ccc3c2=O)cc1 | 95%
CC(C)c1ccc(NC(=O)N2c3ccccc3Sc3ccccc32)cc1 | 5% (active)
O=C(NCCc1ccc(Cl)cc1)c1ccc2c(c1)N(Cc1ccc(Cl)cc1)C(=O)CS2 | 98%
COc1ccc(CCNC(=O)c2ccc(Cn3c(=O)c4ccccc4n(Cc4ccccc4Cl)c3=O)cc2)cc1OC | 95%
COc1ccc(-c2noc(CN(C(=O)COc3cc(C)c(Br)c(C)c3)C(C)C)n2)cc1 | 7% (active)
Cc1cccc(C(=O)Nc2cccc(OCc3cc(=O)n4c(C)csc4n3)c2)c1 | 79%
Cc1ccc(CNC(=O)CCSCc2ccccc2F)cc1 | 74%
